Measured values taken from PubChem BioAssay.
A number with no mark means an inactive call. For some assays here: Entries with a potency or affinity are not part of this list. Activity calls are given as the source filed them. Unless noted, no rule for the calls is given here.

What was measured:
[1] = antimalarial activity against Dd2 strain (AID 2302;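 active = growth inhibition above 50% at the single 2 µM test dose, taken to imply half-maximal potency below 2 µM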;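 also: 0% = DMSO untreated growth and 100% = chloroquine plus artemisinin killed control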); conditions: P. falciparum Dd2 in RBCs, LDH growth readout, 72 h; at 2 µM; active compounds read high
[2] = human hepatoma cell viability loss – ATP luminescence, cytotoxicity control for P. falciparum antimalarial project, primary screen (AID 2303;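 active = inhibition above 50%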;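 also: 0% = DMSO wells and 100% = digitonin-killed cells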); conditions: HepG2 viability, 24-48 h, at 10 µM, active compounds read high
[3] = biological target: L-lactate dehydrogenase (Plasmodium falciparum (isolate CDC / Honduras)) (UniProt Q27743); assay: PfLDH activity inhibition – cell lysate, 3D7 strain, counter-screen for P. falciparum growth inhibition project (AID 2304);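 also: 0% = vehicle and 100% = reference inhibitor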; conditions: P. falciparum 3D7 crude extract, LDH APAD/NBT absorbance; at 2 µM; active compounds read high
Chain of L-lactate dehydrogenase (Plasmodium falciparum (isolate CDC / Honduras)) (Q27743 whole entry, looked up): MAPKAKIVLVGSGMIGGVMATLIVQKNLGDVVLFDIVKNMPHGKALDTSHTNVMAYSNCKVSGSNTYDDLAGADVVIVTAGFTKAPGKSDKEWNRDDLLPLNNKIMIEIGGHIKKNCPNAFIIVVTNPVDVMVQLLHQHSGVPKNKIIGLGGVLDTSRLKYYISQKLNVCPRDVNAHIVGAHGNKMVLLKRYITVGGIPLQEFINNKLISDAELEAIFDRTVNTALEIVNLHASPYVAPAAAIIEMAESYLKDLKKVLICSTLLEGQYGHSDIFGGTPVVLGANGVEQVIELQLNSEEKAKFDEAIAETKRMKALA

[4] = inhibition of 3D7 malaria parasite growth – strain 3D7 (AID 2306);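 also: 0% = DMSO wells and 100% = chloroquine plus artemisinin control wells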; conditions: P. falciparum 3D7 erythrocytic growth, LDH absorbance, 72 h; at 2 µM; active compounds read high
[5] = biological target: Calcium-dependent protein kinase 1 (Plasmodium falciparum (isolate 3D7)) (UniProt P62344); assay: PfCDPK1 kinase inhibitors, biochemical, TCAMS library (AID 1159585; cut-off not given, nearly all actives have IC50 up to about 0.98 µM;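 also: inhibitors leave more ATP so luminescence rises with inhibition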); conditions: recombinant PfCDPK1, Kinase-Glo ATP depletion luminescence
Chain of Calcium-dependent protein kinase 1 (Plasmodium falciparum (isolate 3D7)) (P62344 whole entry, looked up): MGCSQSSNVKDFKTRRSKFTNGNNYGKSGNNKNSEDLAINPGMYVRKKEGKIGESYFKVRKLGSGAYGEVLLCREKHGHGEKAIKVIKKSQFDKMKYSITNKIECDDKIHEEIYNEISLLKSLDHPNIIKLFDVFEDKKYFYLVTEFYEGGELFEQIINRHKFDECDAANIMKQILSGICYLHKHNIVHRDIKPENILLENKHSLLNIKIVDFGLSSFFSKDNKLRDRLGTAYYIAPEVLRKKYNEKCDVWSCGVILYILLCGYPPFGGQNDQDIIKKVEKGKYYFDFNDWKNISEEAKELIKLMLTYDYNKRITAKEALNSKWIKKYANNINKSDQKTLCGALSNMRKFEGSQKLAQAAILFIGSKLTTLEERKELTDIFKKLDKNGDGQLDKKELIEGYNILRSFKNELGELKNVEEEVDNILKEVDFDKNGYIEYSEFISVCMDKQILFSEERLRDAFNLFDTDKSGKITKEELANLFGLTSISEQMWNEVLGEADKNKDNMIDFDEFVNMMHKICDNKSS

[6] = biological target: Plasmodium falciparum protein kinase 6 (PK6, PF3D7_1337100) (UniProt Q8IDW1); assay: PfPK6 kinase inhibitors, biochemical, TCAMS library (AID 1159586); conditions: recombinant PfPK6, Kinase-Glo ATP depletion luminescence
Chain of Plasmodium falciparum protein kinase 6 (PK6, PF3D7_1337100) (Q8IDW1 1-305): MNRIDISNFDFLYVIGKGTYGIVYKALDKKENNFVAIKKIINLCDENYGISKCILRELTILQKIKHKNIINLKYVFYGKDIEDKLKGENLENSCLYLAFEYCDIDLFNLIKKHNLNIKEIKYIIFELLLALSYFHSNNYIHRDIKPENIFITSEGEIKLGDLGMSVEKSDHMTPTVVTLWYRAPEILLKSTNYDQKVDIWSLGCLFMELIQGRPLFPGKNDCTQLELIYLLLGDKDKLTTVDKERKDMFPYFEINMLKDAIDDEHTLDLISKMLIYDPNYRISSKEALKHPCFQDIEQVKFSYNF

[7] = biological target: Protein kinase 7 (PK7), Plasmodium falciparum 3D7 (PF3D7_0213400) (UniProt Q7YTF7); assay: inhibition of Plasmodium PK7 catalytic activity – biochemical, TCAMS antimalarial set, Kinase-Glo luminescence (AID 1159587); conditions: recombinant PfPK7, Kinase-Glo ATP depletion luminescence
Chain of Protein kinase 7 (PK7), Plasmodium falciparum 3D7 (PF3D7_0213400) (Q7YTF7 1-343): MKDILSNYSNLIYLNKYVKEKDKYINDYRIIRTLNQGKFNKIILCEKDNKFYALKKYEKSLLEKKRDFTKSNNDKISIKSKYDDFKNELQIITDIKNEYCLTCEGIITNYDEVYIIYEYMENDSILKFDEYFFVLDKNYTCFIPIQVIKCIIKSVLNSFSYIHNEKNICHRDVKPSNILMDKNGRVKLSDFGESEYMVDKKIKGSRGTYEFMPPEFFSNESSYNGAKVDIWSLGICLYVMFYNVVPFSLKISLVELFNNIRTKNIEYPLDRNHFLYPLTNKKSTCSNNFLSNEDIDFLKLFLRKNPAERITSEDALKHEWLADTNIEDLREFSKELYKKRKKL

[8] = biological target: Calcium-dependent protein kinase 4 (Plasmodium falciparum (isolate 3D7)) (UniProt Q8IBS5); assay: PfCDPK4 kinase inhibitors, biochemical, TCAMS library (AID 1159588; cut-off not given, nearly all actives have IC50 up to about 0.91 µM); conditions: recombinant PfCDPK4, Kinase-Glo ATP depletion luminescence
Chain of Calcium-dependent protein kinase 4 (Plasmodium falciparum (isolate 3D7)) (Q8IBS5 whole entry, looked up): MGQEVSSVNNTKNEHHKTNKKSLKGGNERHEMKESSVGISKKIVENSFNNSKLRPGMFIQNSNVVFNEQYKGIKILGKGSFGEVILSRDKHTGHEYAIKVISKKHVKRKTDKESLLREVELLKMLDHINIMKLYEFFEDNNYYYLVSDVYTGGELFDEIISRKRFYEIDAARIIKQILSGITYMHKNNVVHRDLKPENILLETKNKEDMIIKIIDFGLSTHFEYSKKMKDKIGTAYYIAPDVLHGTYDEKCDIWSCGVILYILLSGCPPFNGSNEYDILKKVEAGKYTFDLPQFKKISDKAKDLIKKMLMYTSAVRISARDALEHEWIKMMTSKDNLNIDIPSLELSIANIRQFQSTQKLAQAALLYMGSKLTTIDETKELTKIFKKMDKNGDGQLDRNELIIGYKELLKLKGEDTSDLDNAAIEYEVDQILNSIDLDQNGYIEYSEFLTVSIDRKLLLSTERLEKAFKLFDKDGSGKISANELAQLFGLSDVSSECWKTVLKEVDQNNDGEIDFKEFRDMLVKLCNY

| SMILES | growth inhibition [1] | inhibition [2] | inhibition [3] [%] | growth inhibition [4] | outcome [5] | outcome [6] | outcome [7] | outcome [8] |
| --- | --- | --- | --- | --- | --- | --- | --- | --- |
| COc1cc(NCC(C)CNCc2cn(Cc3ccccc3)c3ccccc23)nc2ccccc12 (stereo not given) | 55% (active) | 21% | -6 | 90% (active) | inactive | inactive | inactive | inactive |
| CC(C)c1sc(N2CCN(C)CC2)nc1C(=O)NCCc1ccc(Br)cc1 | 60% (active) | -1% | -1 | 89% (active) | inactive | inactive | inactive | inactive |
| O=C(Nc1nc2cc(S(=O)(=O)NCCCN3CCOCC3)ccc2n1CCCn1ccnc1)c1ccc(Cl)cc1 | -6% | -27% | -1 | 95% (active) | inactive | inactive | inactive | inactive |
| O=C(N[C@H](Cc1ccc(Cl)cc1)C(=O)N1CCN(c2ccnc3cc(Cl)ccc23)CC1)[C@H]1Cc2ccccc2CN1 | 41% | 16% | 5 | 85% (active) | inactive | inactive | inactive | inactive |
| O=C(Nc1ccc2c(ccn2C2CCCN(Cc3cc(F)cc(F)c3F)CC2)c1)c1ccco1 (stereo not given) | 94% (active) | 7% | -1 | 89% (active) | inactive | inactive | inactive | inactive |
| O=C(O)c1ccc(NC(=O)C2CC(=O)N(Cc3ccc(Cl)cc3)C(=Nc3ccc(Cl)cc3)S2)cc1 (stereo not given) | 95% (active) | -1% | -6 | 99% (active) | inactive | inactive | inactive | inactive |
| CCOc1cc(C(=O)N[C@@H](Cc2ccccc2)[C@H](O)CNCc2cc(OC)cc(OC)c2)cc(N2CCCC2=O)c1 | 63% (active) | 0% | 4 | 94% (active) | inactive | inactive | inactive | inactive |
| CC(C)CN1CCCN(Cc2cccc(NC(=O)c3ccc(-c4ccccc4)cc3)c2)CC1 | 24% | 30% | 1 | 99% (active) | inactive | inactive | inactive | inactive |
| CCCCN(CCCC)CCNC(=O)c1cc(OC(F)(F)F)ccc1O | 90% (active) | 8% | -8 | 93% (active) | inactive | inactive | inactive | inactive |
| Clc1ccc2c(NCCc3ccccn3)ccnc2c1 | 72% (active) | 13% | -1 | 92% (active) | inactive | inactive | inactive | inactive |
| N#Cc1ccc(N(CCOc2ccc(Cl)c(Cl)c2)Cc2ccccc2C(F)(F)F)cc1C(F)(F)F | 57% (active) | 13% | -2 | 90% (active) | inactive | inactive | inactive | inactive |
| O=C(/C=C/c1ccc(Cl)c(Cl)c1)NC1CCC(CN2CCC(c3coc4ccccc34)CC2)CC1 (stereo not given) | 41% | 40% | 3 | 102% (active) | inactive | inactive | inactive | inactive |
| O=C(Nc1cccc(CN2CCCN(CC3CCCCC3)CC2)c1)c1ccc(Cl)c(Cl)c1 | 15% | 39% | 7 | 91% (active) | inactive | inactive | inactive | inactive |
| CCOC(=O)c1ccc(-c2cnoc2-c2cc(CC)c(OC)cc2O)o1 | 97% (active) | 12% | 1 | 101% (active) | inactive | inactive | inactive | inactive |
| O=C(Nc1ccc(CN2CCN(S(=O)(=O)c3cccc(Cl)c3)CC2)cc1)c1cccs1 | 41% | 9% | 0 | 84% (active) | inactive | inactive | inactive | inactive |
| COc1ccc2c(NN=Cc3ccc(N(C)C)cc3)ccnc2c1 | 100% (active) | 12% | -1 | 102% (active) | inactive | inactive | inactive | inactive |
| CN1CCN(CC(=O)Nc2cccc(-c3ccc(-c4nc5ccc(F)cc5[nH]4)cc3)c2)CC1 | 98% (active) | 20% | 6 | 101% (active) | inactive | inactive | inactive | inactive |
| CN1CCC(c2cc3c(cc2Br)CCN3C(=O)Nc2ccc(-c3ccncc3)c(Cl)c2)CC1 | -1% | 26% | -1 | 91% (active) | inactive | inactive | inactive | inactive |
| CCc1cccc(C)c1-n1nc(-c2cc(C(C)(C)C)oc2C)cc1N | 95% (active) | 4% | 5 | 95% (active) | inactive | inactive | inactive | inactive |
| N#Cc1ccc2c(c1)CCN(CCC1CCC(NC(=O)c3cc4ccccc4[nH]3)CC1)CC2 (stereo not given) | 25% | 17% | -1 | 89% (active) | inactive | inactive | inactive | inactive |

| SMILES | growth inhibition [1] | inhibition [2] | inhibition [3] [%] | growth inhibition [4] | outcome [5] | outcome [6] | outcome [7] | outcome [8] |
| --- | --- | --- | --- | --- | --- | --- | --- | --- |
| COc1ccc2nccc(NC(=O)C3(O)CCC(NCc4ccc5c(c4)NCCS5)CC3)c2n1 (stereo not given) | 64% (active) | 1% | -1 | 93% (active) | inactive | inactive | inactive | inactive |
| COc1ccccc1C1CCN(C2CCC(NC(=O)/C=C/c3cccc(Cl)c3F)CC2)CC1 (stereo not given) | 19% | 50% (active) | -4 | 96% (active) | inactive | inactive | inactive | inactive |
| CC1CN=C(c2cccc(NC(=O)Nc3cccc(C4=NCC(C)N4)c3)c2)N1 (stereo not given) | 98% (active) | 7% | -3 | 94% (active) | inactive | inactive | inactive | inactive |
| Cc1cc(N2CCN(C3CCCCC3)CC2)nc2cccc(O)c12 | 37% | 12% | -3 | 101% (active) | inactive | inactive | inactive | inactive |
| COc1ccccc1C1CCN(C2CCC(NC(=O)/C=C/c3ccc(F)c(F)c3)CC2)CC1 (stereo not given) | 9% | 49% | 1 | 94% (active) | inactive | inactive | inactive | inactive |
| COc1ccc2nccc([C@@H](O)CN3CCC(NC(=O)Cc4cccc5c(Br)cccc45)CC3)c2c1 | 34% | 15% | -3 | 99% (active) | inactive | inactive | inactive | inactive |
| COc1cc(OC)cc(-c2nc3c(C#N)c(OCCN(C)C)ccc3[nH]2)c1 | 25% | 4% | -3 | 99% (active) | inactive | inactive | inactive | inactive |
| N#Cc1ccc(C=Cc2nccc3c2[nH]c2ccccc23)cc1 | 28% | 33% | 0 | 97% (active) | inactive | inactive | inactive | inactive |
| CCNc1cc(C(=O)N[C@@H](Cc2ccccc2)[C@H](O)CNCCC(C)c2ccccc2)cc(N2CCCC2=O)c1 (stereo not given in full) | 95% (active) | 0% | 3 | 99% (active) | inactive | inactive | inactive | inactive |
| O=C(Nc1nc(-c2ccccn2)cs1)c1ccc(Br)s1 | 84% (active) | 40% | 7 | 96% (active) | inactive | inactive | inactive | inactive |
| CCc1c(C)nc(-n2nc(C)cc2NC(=O)C(CC)c2ccccc2)[nH]c1=O (stereo not given) | 93% (active) | 41% | -1 | 97% (active) | inactive | inactive | inactive | inactive |
| O=C(NCCc1ccccc1)c1cc(-c2cccnc2)cnc1NCC1CC1 | 35% | 3% | 6 | 93% (active) | inactive | inactive | inactive | inactive |
| NC(=O)c1cccc(Nc2nccc(Nc3ccc4[nH]c(-c5ccccc5)cc4c3)n2)c1 | 98% (active) | 28% | -2 | 101% (active) | inactive | inactive | inactive | inactive |
| CN(C)c1ccc(-c2csc(C(=O)NCC3CCN(CC4CCCCC4)C3)c2)cc1 (stereo not given) | 28% | 35% | 1 | 86% (active) | inactive | inactive | inactive | inactive |
| COc1ccc2nccc(NN=Cc3cccnc3)c2c1 | 84% (active) | -1% | -6 | 100% (active) | inactive | inactive | inactive | inactive |
| FC(F)(F)c1cc(CNCCCNc2nc3ccncc3[nH]2)ccc1Cl | 15% | 11% | 2 | 99% (active) | inactive | inactive | inactive | inactive |
| N#Cc1c(N2CCN(c3ccc(F)cc3)CC2)nc(N)c2c(N)nc3c(c12)CC(=O)N3C1CC1 | 82% (active) | 2% | -8 | 95% (active) | inactive | inactive | inactive | inactive |
| CCNc1cc(C(=O)N[C@@H](Cc2ccccc2)[C@H](O)CNC2(CC)CC2)cc(N2CCCCS2(=O)=O)c1 | 94% (active) | 59% (active) | 0 | 97% (active) | inactive | inactive | inactive | inactive |
| CC1CCC2(CC1)N=C(N)N=C(N)N2OCc1ccc(Br)c2ccccc12 (stereo not given) | 40% | 46% | -4 | 96% (active) | inactive | inactive | inactive | inactive |
| COc1cc(C(=O)Nc2nc3ccccc3[nH]2)ccc1OCC(=O)Nc1cccc(C(F)(F)F)c1 | 33% | 33% | -8 | 100% (active) | inactive | inactive | inactive | inactive |
